The record followed here is the supplement of paper PMC7366291.

Common to all, as to conditions: 25 µM; exposure: 24-48 hpf
Test [1] has as its system Danio rerio Tg(wt1b:EGFP) embryo, pronephros. Briefly: glomerular separation, fold change vs DMSO control; higher = glomeruli further apart (abnormal). Summed up:
(§1)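 Dechorionated Tg(wt1b:EGFP) zebrafish embryos were incubated at 28.5°C from 24 to 48 hpf with 25 μM compound in HEPES-buffered E3 containing 0.5% DMSO and 0.003% PTU. Distances and angles between 16 manually set points on maximum projections of dorsal pronephros images were measured in Fiji, with values over 2 SD from the feature mean excluded. Each feature is a fold change relative to the mean of same-day DMSO-treated embryos.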

The test system is the same in test [2]. Briefly: glomerular width (mean of left and right), fold change vs DMSO control; higher = wider glomerulus. Summed up: as §1
For test [3] the test system is unchanged. Briefly: fraction of imaged embryos annotated as normal kidney; higher = less nephrotoxic; extreme values may be limits of the assay. In a few lines: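 The value given is the share of embryos in each treatment scored as having a normal kidney. To obtain it, dechorionated Tg(wt1b:EGFP) zebrafish embryos were treated from 24 to 48 hpf at 28.5°C with 25 μM compound in 0.5% DMSO, in 5 mM HEPES-buffered E3 with 0.003% PTU. Pronephroi were imaged by widefield fluorescence (470 nm, 10 z-slices), and every embryo was annotated by hand from maximum projections.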

The test system is the same in test [4]. Put plainly: pronephric angle neck segment to proximal convoluted tubule (mean of left and right), fold change vs DMSO control; higher = larger pronephric angle. In a few lines: as §1

The structures appear in SMILES notation. Where a name gives a salt, the structure may show the parent alone. ± gives the standard deviation or the standard deviation of the averaged measurements.

Take `COc1ccccc1N1CCN(CC(O)COc2cccc3ccccc23)CC1` (centres undefined) [Naftopidil dihydrochloride]: in test [1], the glomerular separation is 0.922 ± 0.42. This compound showed a glomerular width in test [2] of 0.983 ± 0.024. Moreover, the “fraction of imaged embryos annotated as normal kidney” value (from here on “fraction of imaged embryos annotated”) in test [3] is 0.833. Further, the “pronephric angle neck segment” value in test [4] is 0.966 ± 0.034.
As for `CO/N=C(\C(=O)N[C@@H]1C(=O)N2C(C(=O)O)=C(COC(C)=O)CS[C@H]12)c1csc(N)n1` [Cefotaxime sodium salt], the glomerular separation in test [1] was found to be 0.857 ± 0.26. This compound came in with a glomerular width in test [2] of 0.957 ± 0.011. In test [3], the “fraction of imaged embryos annotated” value is 0.909. The “pronephric angle neck segment” value in test [4] was determined as 0.982 ± 0.017.
The matching figures for `CC(=O)N(O)CCCCCNC(=O)CCC(=O)N(O)CCCCCNC(=O)CCC(=O)N(O)CCCCCN` [Deferoxamine mesylate]: 0.888 ± 0.3, 1.02 ± 0.042, 0.917 and 1.01 ± 0.018.
Regarding `N=C(N)N1CCc2ccccc2C1` [Debrisoquin sulfate], in test [1], the glomerular separation is 1.02 ± 0.24. In addition, the glomerular width in test [2] was 0.9804 ± 0.0064. Also, the “fraction of imaged embryos annotated” value in test [3] was 0.667. In test [4], the “pronephric angle neck segment” value was found to be 1.01 ± 0.01.
The matching figures for `CCCCC(=O)N(Cc1ccc(-c2ccccc2-c2nnn[nH]2)cc1)[C@H](C(=O)O)C(C)C` [Valsartan]: 0.756 ± 0.22, 1.09 ± 0.026, 1 and 0.991 ± 0.021.
On to `Cc1ccnc(NS(=O)(=O)c2ccc(N)cc2)n1` [Sulfamerazine], for which the glomerular separation in test [1] came out at 0.775 ± 0.22. Further, the glomerular width in test [2] is 1.03 ± 0.011. Also, the “fraction of imaged embryos annotated” value in test [3] was 0.909. Also, in test [4], the “pronephric angle neck segment” value came out at 0.974 ± 0.085.
As to `CCN1CCC[C@H]1CNC(=O)c1c(O)c(Cl)cc(Cl)c1OC` [Raclopride], the glomerular separation in test [1] stood at 1.26 ± 0.47. For the same compound, the glomerular width in test [2] worked out at 0.903 ± 0.033. For the same compound, the “fraction of imaged embryos annotated” value in test [3] came out at 0.917. In addition, the “pronephric angle neck segment” value in test [4] is 1.02 ± 0.12.
Take `CCCOc1ccc(C(=O)OCCN(CC)CC)cc1N` [Proparacaine hydrochloride]: in test [1], the glomerular separation worked out at 0.768 ± 0.39. In addition, the glomerular width in test [2] stood at 0.93 ± 0.052. In addition, the “fraction of imaged embryos annotated” value in test [3] was 0.833. Moreover, the “pronephric angle neck segment” value in test [4] was found to be 0.998 ± 0.041.
The matching figures for `Nc1ncnc2c1ncn2[C@@H]1O[C@H](CO)[C@@H](O)[C@@H]1O` [Vidarabine]: 1.29 ± 0.56, 1.06 ± 0.023, 0.583 and 1.03 ± 0.074.
In turn, `CC/C(=C(\c1ccccc1)c1ccc(OCCN(C)C)cc1)c1ccccc1` [Tamoxifen citrate] came in with a glomerular separation in test [1] of 0.968 ± 0.33. In test [2], this compound showed a glomerular width of 0.977 ± 0.019. Moreover, in test [3], the “fraction of imaged embryos annotated” value is 0.833. In test [4], the “pronephric angle neck segment” value worked out at 1.02 ± 0.045.
For `CC(C)NCC(O)c1ccc(O)c(O)c1` (single isomer, unassigned; (-)) [(-)-Isoproterenol hydrochloride], in that order: 0.881 ± 0.24, 1.033 ± 0.0021, 0.833 and 1.02 ± 0.021.
`O=C(CCCN1CCC(O)(c2ccc(Br)cc2)CC1)c1ccc(F)cc1` [Bromperidol] came in with a glomerular separation in test [1] of 0.878 ± 0.23. Further, in test [2], the glomerular width came out at 1.03 ± 0.076. In addition, the “fraction of imaged embryos annotated” value in test [3] was found to be 1. Further, in test [4], the “pronephric angle neck segment” value was determined as 0.974 ± 0.038.
Compound `C#C[C@]1(O)CC[C@H]2[C@@H]3CCc4cc(OC)ccc4[C@H]3CC[C@@]21C` [Ethynylestradiol 3-methyl ether] gave a glomerular separation in test [1] of 0.896 ± 0.42. This compound had a glomerular width in test [2] of 1.038 ± 0.0014. For the same compound, the “fraction of imaged embryos annotated” value in test [3] is 0.833. In test [4], the “pronephric angle neck segment” value was 1.03 ± 0.013.
The compound `C[C@]12CC[C@@H]3c4ccc(O)cc4CC[C@H]3[C@@H]1CC[C@@H]2O` [Estradiol-17 beta] displayed a glomerular separation in test [1] of 3.16 ± 1.2. Besides, in test [2], the glomerular width was determined as 0.812 ± 0.069. In addition, the “fraction of imaged embryos annotated” value in test [3] was 0.167. Besides, the “pronephric angle neck segment” value in test [4] amounted to 1.29 ± 0.22.
Consider `C[N+](C)(CCOc1ccccc1)Cc1ccccc1.O=C([O-])c1cc2ccccc2cc1O` [Bephenium hydroxynaphthoate], for which the glomerular separation in test [1] was 2.05 ± 0.8. This compound had a glomerular width in test [2] of 0.9959 ± 0.0015. In test [3], the “fraction of imaged embryos annotated” value was 0.583. The “pronephric angle neck segment” value in test [4] came out at 1.17 ± 0.053.
Turning to `CC(C)NCC(O)c1ccc2ccccc2c1` (centres undefined) [Pronethalol hydrochloride], the glomerular separation in test [1] came to 0.915 ± 0.49. The compound further gave a glomerular width in test [2] of 0.96 ± 0.036. The “fraction of imaged embryos annotated” value in test [3] turned out to be 0.833. In test [4], the “pronephric angle neck segment” value was 1.03 ± 0.06.
In turn, `CC(=O)[C@@]12O[C@](C)(c3ccccc3)O[C@@H]1C[C@H]1[C@@H]3CCC4=CC(=O)CC[C@]4(C)[C@H]3CC[C@@]12C` [Algestone acetophenide] registered a glomerular separation in test [1] of 1.76 ± 0.84. In addition, the glomerular width in test [2] was 1.05 ± 0.047. Also, the “fraction of imaged embryos annotated” value in test [3] was 0.5. Besides, in test [4], the “pronephric angle neck segment” value was determined as 1.02 ± 0.048.
`NNc1nncc2ccccc12` [Hydralazine hydrochloride] came in with a glomerular separation in test [1] of 1.14 ± 0.53. The compound also returned a glomerular width in test [2] of 1.04 ± 0.041. Further, in test [3], the “fraction of imaged embryos annotated” value is 0.818. Also, the “pronephric angle neck segment” value in test [4] was 1.02 ± 0.039.
The compound `CC(C(=O)O)c1ccc2c(c1)Cc1cccnc1O2` (centres undefined) [Pranoprofen] came in with a glomerular separation in test [1] of 0.724 ± 0.18. In test [2], this compound gave a glomerular width of 0.956 ± 0.035. Moreover, the “fraction of imaged embryos annotated” value in test [3] turned out to be 0.583. In addition, the “pronephric angle neck segment” value in test [4] came out at 1.049 ± 0.01.
Regarding `CN(C)CCCC1(c2ccc(F)cc2)OCc2cc(C#N)ccc21` (centres undefined) [Citalopram Hydrobromide], in test [1], the glomerular separation turned out to be 1.21 ± 0.7. Further, in test [2], the glomerular width was 0.991 ± 0.035. For the same compound, the “fraction of imaged embryos annotated” value in test [3] stood at 0.667. Besides, the “pronephric angle neck segment” value in test [4] amounted to 0.956 ± 0.032.
Take `CN(C)[C@@H]1C(O)=C(C(N)=O)C(=O)[C@@]2(O)C(O)=C3C(=O)c4c(O)cccc4[C@@](C)(O)[C@H]3C[C@@H]12` [Tetracycline hydrochloride]: the glomerular separation in test [1] was 1.33 ± 0.62. In test [2], the glomerular width is 1.06 ± 0.042. For the same compound, the “fraction of imaged embryos annotated” value in test [3] amounted to 0.778. Further, the “pronephric angle neck segment” value in test [4] was determined as 0.9721 ± 0.0096.
For `CO[C@H]1C[C@H](O[C@H]2[C@H](C)[C@@H](O[C@@H]3O[C@H](C)C[C@H](N(C)C)[C@H]3OC(C)=O)[C@@H](C)C[C@@]3(CO3)C(=O)[C@H](C)[C@@H](OC(C)=O)[C@@H](C)[C@@H](C)OC(=O)[C@@H]2C)O[C@@H](C)[C@@H]1OC(C)=O` [Troleandomycin], the glomerular separation in test [1] worked out at 1.39 ± 0.74. The compound further returned a glomerular width in test [2] of 1.12 ± 0.066. Besides, the “fraction of imaged embryos annotated” value in test [3] was 0.917. Moreover, the “pronephric angle neck segment” value in test [4] was determined as 0.969 ± 0.019.
In the case of `COc1ccc(Cl)cc1C(=O)NCCc1ccc(S(=O)(=O)NC(=O)NC2CCCCC2)cc1` [Glibenclamide], the glomerular separation in test [1] came to 0.804 ± 0.39. This compound also displayed a glomerular width in test [2] of 1.05 ± 0.023. Besides, the “fraction of imaged embryos annotated” value in test [3] is 0.818. In addition, in test [4], the “pronephric angle neck segment” value came out at 0.999 ± 0.047.
In turn, `CN1CCCCC1CCN1c2ccccc2Sc2ccc([S+](C)[O-])cc21` (centres undefined) [Mesoridazine besylate] gave a glomerular separation in test [1] of 1.4 ± 1. This compound also displayed a glomerular width in test [2] of 0.916 ± 0.033. In addition, the “fraction of imaged embryos annotated” value in test [3] turned out to be 0.833. Also, the “pronephric angle neck segment” value in test [4] is 1.02 ± 0.033.
The matching figures for `COc1nc(C)nc(Cl)c1NC1=NCCN1` [Moxonidine]: 1.07 ± 0.47, 1.01 ± 0.011, 1 and 0.96 ± 0.0097.
`CC[C@H]1OC(=O)C[C@@H](O)[C@H](C)[C@@H](O[C@@H]2O[C@H](C)[C@@H](O[C@H]3C[C@@](C)(O)[C@@H](O)[C@H](C)O3)[C@H](N(C)C)[C@H]2O)[C@@H](CC=O)C[C@@H](C)C(=O)/C=C/C(C)=C/[C@@H]1CO[C@@H]1O[C@H](C)[C@@H](O)[C@@H](OC)[C@H]1OC` [Tylosin] came in with a glomerular separation in test [1] of 0.911 ± 0.28. In test [2], this compound registered a glomerular width of 0.983 ± 0.0057. For the same compound, in test [3], the “fraction of imaged embryos annotated” value was determined as 0.833. Further, in test [4], the “pronephric angle neck segment” value worked out at 1.005 ± 0.0099.
